# From PubChem BioAssay AID2358 (The Scripps Research Institute Molecular Screening Center, 2010)
# Hit rate of the full screen: of about 1,900 compounds, about 1,000 (53%) were called active. So high a share suggests a set chosen from earlier hits. Only a sample is shown. Values without a mark were called inactive.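 Rule for the calls: active = mean PP1 inhibition above a set limit taken from the earlier primary screen (cut at about 15% in these data); inactive = the rest.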
# Molecular target: Serine/threonine-protein phosphatase PP1-alpha catalytic subunit (Homo sapiens) (UniProt P62136)
# Sequence (P62136 whole entry, looked up): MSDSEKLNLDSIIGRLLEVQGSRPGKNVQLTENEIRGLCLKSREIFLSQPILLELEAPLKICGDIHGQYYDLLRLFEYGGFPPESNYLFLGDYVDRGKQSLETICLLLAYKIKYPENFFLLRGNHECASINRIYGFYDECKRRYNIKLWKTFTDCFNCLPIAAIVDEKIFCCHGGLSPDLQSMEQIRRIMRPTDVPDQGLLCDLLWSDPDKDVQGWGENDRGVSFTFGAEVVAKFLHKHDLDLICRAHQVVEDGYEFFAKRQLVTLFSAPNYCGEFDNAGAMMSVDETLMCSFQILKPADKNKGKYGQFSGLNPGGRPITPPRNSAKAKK
# Test: inhibition of human PP1-alpha enzyme activity – biochemical, fluorescence, OMFP substrate, triplicate, confirmation (AID 2358)
# Details: purified PP1alpha, at 6.7 µM, hits give high values
row,SMILES,inhibition
1,CN(C(=O)COC(=O)c1cc(-c2ccco2)nc2ccccc12)C1CCS(=O)(=O)C1 (stereo not given),20.3% (active)
2,CCCCCCCCCCOC(=O)Cn1c(COc2cccc(OC)c2)[n+](C)c2ccccc21,8.62%
3,CCOc1ccc(NC(=O)c2ccc(NC(=O)COC(=O)c3ccc(NC(=O)CC#N)cc3)cc2)cc1,47.8% (active)
4,COc1cccc(/C=N/NC(=O)c2[nH]nc3c2CCc2ccccc2-3)c1O,36% (active)
5,COc1ccc(C2C(C(C)=O)=C(O)C(=O)N2CCc2c[nH]c3ccccc23)cc1 (stereo not given),11.8%
6,Cc1ccc(NC(=O)COc2ccc(/C=C3/NC(=O)NC3=O)cc2)cc1,16.6% (active)
7,Cc1nc2c(C(=O)NCc3ccc4c(c3)OCO4)c[nH]n2c(=O)c1Cc1ccccc1F,32.2% (active)
8,c1ccc(-c2nccc(-c3ccc(-n4cnc5ccccc54)cc3)n2)nc1,65.5% (active)
9,CCCOc1ccc(C2C(C(=O)c3ccc(C)o3)=C(O)C(=O)N2CCCn2ccnc2)cc1 (stereo not given),37.2% (active)
10,C=CCn1c(=S)[nH]c2scc(-c3ccco3)c2c1=O,7.08%
11,NC(N)=N/N=C/c1ccc(OCc2ccc(Cl)cc2Cl)cc1,17.3% (active)
12,CCCCn1c(SCc2ncc(-c3ccccc3)o2)nc2cc(S(N)(=O)=O)ccc21,11%
13,CSc1ccc(/C=N\NC(=O)COc2ccc(Cl)cc2Br)cc1,-1.13%
14,COc1ccc(-c2nn(-c3ccccc3)cc2/C=C2/SC(=S)N(CCCC(=O)O)C2=O)c(C)c1,29.4% (active)
15,C=C1c2c(Cl)ccc(O)c2C(O)=C2C(=O)[C@]3(O)C(O)=C(C(N)=O)C(=O)[C@@H](N(C)C)[C@@H]3[C@@H](O)C12 (stereo not given in full),7.26%
16,COCCN(CCOC)S(=O)(=O)c1ccc(C(=O)Nc2nc3c(s2)CCc2ccccc2-3)cc1,34.5% (active)
17,Oc1c(Cl)cc(Cl)c(Cl)c1Cc1c(O)c(Cl)cc(Cl)c1Cl,22.2% (active)
18,CC1CCCCN1S(=O)(=O)c1ccc(C(=O)Nc2nnc(-c3cccs3)o2)cc1 (stereo not given),23.2% (active)
19,C/C(=N\c1nc2ccccc2n1C)c1cc(Cl)ccc1O,-7.49%
20,CCOc1ccc(/C=C/C(=O)OCC(=O)c2ccccc2OC)cc1OC,0.75%
21,Nc1ccc2nc3c(=O)[nH]c(=S)[nH]c3nc2c1,34% (active)
22,C=CCN(CC=C)S(=O)(=O)c1ccc(C(=O)Nc2nc3c(s2)CCc2ccccc2-3)cc1,27.9% (active)
23,N#Cc1c(-c2ccccc2)nc(SCc2cccc(C(F)(F)F)c2)[nH]c1=O,14.1%

row,SMILES,inhibition
1,COc1ccccc1NC(=O)CSc1nc2sc3c(c2c(=O)n1-c1ccccc1)CCN(C)C3,10.6%
2,OCCNc1nc(Nc2ccc(Cl)c(Cl)c2)nc2ccccc12,-0.84%
3,C#CCOCCOCCOCCNc1nc(N2CCN(C(=O)CCCCCCCCCCNC(=O)[C@H](CCCCN)n3cc(C)nn3)CC2)nc(N2CCN(C(=O)CCCCCCCCCCNC(=O)[C@H](CO)n3cc(CCCSC)nn3)CC2)n1,41.8% (active)
4,CC(C)(C)Nc1nc(-c2ccccn2)nc2ccccc12,7.11%
5,Cc1ccc(Cn2nnc3c(=O)[nH]c(C4CCN(S(=O)(=O)/C=C/c5ccccc5)CC4)nc32)cc1,20.5% (active)
6,CCn1c(SCC(=O)Nc2cc(C)ccc2C)nnc1-c1cnccn1,-2.85%
7,COc1ccccc1/C=N\Nc1cc(C)nc(-n2nc(C)cc2C)n1,44.3% (active)
8,O=[N+]([O-])c1ccccc1/C=N/n1c(COc2ccccc2)n[nH]c1=S,-1.61%
9,COCCCNC(=O)C1CC(=O)N(c2ccc(C)cc2)C1 (stereo not given),-1.39%
10,Cc1ccc(-c2cc(C(=O)N/N=C/C=C/c3ccco3)c3ccccc3n2)cc1C,9.2%
11,Cc1ccc(CSCC2Nc3ccc(C(=O)N4CCN(c5ccc(F)cc5)CC4)cc3NC2=O)cc1 (stereo not given),22.6% (active)
12,CCCc1ccc(OCC(=O)NNC(=S)NC(=O)c2ccco2)cc1,14.1%
13,CS(=O)(=O)c1ccc2c(c1)SC1=NC(=O)/C(=C/c3ccco3)C(=N)N12,7.76%
14,O=C(/C=C/c1ccc(F)cc1)NC(=S)NNC(=O)c1cccnc1,14.7%
15,Cc1ccc(-c2nn(-c3ccccc3)cc2/C=C2\SC(=S)N(CCCCCC(=O)O)C2=O)o1,19.6% (active)
16,Cc1cccc(OCC(O)Cn2c(=N)n(CCN3CCOCC3)c3ccccc32)c1 (stereo not given),-3.3%
17,Cc1nc(/N=C(\N)NC(=O)NC2CCCCC2)nc2ccccc12,26.9% (active)
18,COc1ccc(-c2nn(-c3ccccc3)cc2/C=C\C(=O)Nc2ccc(C(=O)O)cc2)cc1,11%
19,Cc1ccc2cc(CCNC(=O)c3c(-c4ccccc4Cl)noc3C)c(=O)[nH]c2c1,-1.41%
20,Cc1cc(N2C(=O)C(O)=C(C(=O)c3ccc(C)o3)C2c2ccc(OCc3ccccc3)cc2)no1 (stereo not given),32.6% (active)
21,C#CCOCCOCCOCCNc1nc(N2CCN(C(=O)CCCCCCCCCCNC(=O)Cn3cc(CCCCCN)nn3)CC2)nc(N2CCN(C(=O)CCCCCCCCCCNC(=O)[C@H](CO)n3cc(CCCSC)nn3)CC2)n1,50.9% (active)
22,O=C(N/N=C/c1cc([N+](=O)[O-])ccc1O)/C(=C\c1cccs1)NC(=O)c1ccccc1,30.9% (active)
23,O=C(N=C1SC2CS(=O)(=O)CC2N1c1cc(Cl)ccc1Cl)C1CC1 (stereo not given),-1.43%

row,SMILES,inhibition
1,Cc1ccc(-n2nc3ccc(NC(=O)/C=C/c4ccco4)cc3n2)cc1C,14.7%
2,CCC(=C/c1sc2ccc3ccccc3c2[n+]1C)/C=C1\Sc2ccc3ccccc3c2N1C,62.5% (active)
3,COc1cnc(-c2ccccn2)nc1Oc1ccc(C(C)(C)C)cc1,32.3% (active)
4,O=C(Nc1nc(-c2ccco2)c(-c2ccco2)s1)c1ccco1,2.84%
5,CCCCCCCCCCOC(=O)Cn1c(COc2ccc(C)cc2)[n+](C)c2ccccc21,12.8%
6,Cc1ccc(C)c(Cn2nnc3c(=O)[nH]c(C(=O)Nc4ccc(F)cc4)nc32)c1,20.8% (active)
7,O=[N+]([O-])/C=C/c1ccc2c(ccn2Cc2ccccc2)c1,13.8%
8,O=C1c2cccc(OCC(=O)N3N=C(c4cccs4)CC3c3ccc(F)cc3)c2CCN1Cc1ccccc1 (stereo not given),13.1%
9,C/C(CC(O)(/C=N/O)c1ccccc1)=N\O (stereo not given),-3.06%
10,O=C(COC(=O)c1ccc(Oc2ccccc2)cc1)Nc1nnc(-c2ccccc2)o1,16.8% (active)
11,Cc1ccc(-c2cc(C(=O)Nc3nn[nH]n3)c3ccccc3n2)c(C)c1,0.22%
12,C=CCn1c(=NC(=O)c2ccc(S(=O)(=O)N3CCCC3)cc2)sc2cc(NC(C)=O)ccc21,23.1% (active)
13,CCNS(=O)(=O)c1ccc(NC(=O)Nc2cccc(C(F)(F)F)c2)cc1,4.33%
14,O=C(CSc1nnc(C2CC2)n1Cc1ccccc1)Nc1cccnc1Cl,-0.54%
15,Cc1ccc(NS(=O)(=O)c2ccc(N/N=C/c3ccccc3OCC(=O)O)c([N+](=O)[O-])c2)c(C)c1,16% (active)
16,O=C1C2N=NN(CC(=O)N3N=C(c4cccc5ccccc45)CC3c3ccccc3)C2C(=O)N1c1ccccc1 (stereo not given),24.2% (active)
17,COc1cc(C2C(C(=O)c3ccc(C)o3)=C(O)C(=O)N2CCc2ccccc2)ccc1O (stereo not given),27.1% (active)
18,Cc1ccc(N2C(=O)C3N=NN(CC(=O)N4N=C(c5cccc6ccccc56)CC4c4ccccc4)C3C2=O)cc1 (stereo not given),12.9%
19,Cc1ccccc1S(=O)(=O)N1[C@@H](c2cccc(Cl)c2)C(C(=O)O)=CC[C@H]1c1ccc(Cl)cc1,15.6% (active)
20,Cc1cc(-c2csc(N)n2)c(C)n1-c1ccccc1,10.2%
21,N=c1n(Cc2ccc(Cl)cc2)c2ccccc2n1CC(O)c1ccco1 (stereo not given),-2.68%
22,OCCCN1c2ccccc2Nc2nnc(-c3ccccc3)cc21,27.3% (active)
23,Oc1c(C(c2ccccn2)N2CCOCC2)ccc2cccnc12 (stereo not given),69.3% (active)

row,SMILES,inhibition
1,Cc1cc(N/N=C\c2ccc(Br)cc2)nc(-n2nc(C)cc2C)n1,21.7% (active)
2,Cc1ccc(S(=O)(=O)N2[C@@H](c3cccc(Cl)c3)C(C(=O)O)=CC[C@H]2c2ccc(Cl)c(Cl)c2)cc1,18.2% (active)
3,O=C(Nc1cccc(-c2nc3ccccc3[nH]2)c1)c1ccc(C(=O)Nc2cccc(-c3nc4ccccc4[nH]3)c2)cc1,2.51%
4,CN1CCN(CCCNC(=O)c2ccc(/C=C3\Oc4ccccc4N(Cc4ccc(Cl)cc4)C3=O)cc2)CC1,6.35%
5,O=C(Nc1ccc(S(=O)(=O)Nc2nccs2)cc1)c1cc(-c2ccncc2)nc2ccccc12,12.1%
6,Cc1ccc(OCC(=O)Nc2ccc(-c3nnc(-c4ccco4)o3)cc2)cc1,25.6% (active)
7,Clc1ccc(-n2nnnc2-c2cnc(-c3ccccn3)nc2-c2cccs2)cc1,64.5% (active)
8,O=C(Nc1nnc(-c2ccccc2)o1)c1cc(-c2cccs2)nc2ccccc12,28.1% (active)
9,Clc1ccc2c(c1)C1=C(C(c3ccncc3)O2)C(c2ccc(Br)cc2)n2ncnc2N1 (stereo not given),18.4% (active)
10,CN(C(=O)CN(CCO)CC(=O)N(C)C(C)(C)Cc1ccccc1)C(C)(C)Cc1ccccc1,-9.33%
11,C#CCOCCOCCOCCNc1nc(N2CCN(C(=O)CCCCCCCCCCNC(=O)[C@H]([C@@H](C)CC)n3cc(CCCCN=C(N)N)nn3)CC2)nc(N2CCN(C(=O)CCCCCCCCCCNC(=O)[C@H](CO)n3cc(CCCSC)nn3)CC2)n1,42.5% (active)
12,Oc1c(CN2CCN(c3ccc(F)cc3)CC2)cc(Cl)c2cccnc12,39.1% (active)
13,Cc1ccc(Nc2nc(CSc3nnnn3-c3ccccc3)cc(=O)[nH]2)cc1,26% (active)
14,COC(=O)Cc1cc(=O)n(-c2nc3ccccc3s2)[nH]1,0.62%
15,COc1ccc(NC(=O)C2C3CCC(O3)C2C(=O)O)cc1OC (stereo not given),18.6% (active)
16,Cc1cc(Nc2ccccc2)n(C(=O)c2ccc(N)cc2)n1,2.75%
17,CC(C)OC(=O)c1cc(NC(=O)C2C3CCC(O3)C2C(=O)O)cc(C(=O)OC(C)C)c1 (stereo not given),5%
18,O=C1C(=O)N(CC2COc3ccccc3O2)c2ccccc21 (stereo not given),1.9%
19,Oc1ccc(C2Nc3cccc4cccc(c34)N2)cc1,0.4%
20,Cc1ccc2nc(N3C(=O)C(O)=C(C(=O)c4ccco4)C3c3cccc(O)c3)sc2c1 (stereo not given),20.8% (active)
21,CC(=O)c1ccc(N2CCN(S(=O)(=O)c3ccc4c(c3)CC(=O)N4C)CC2)cc1,7.42%
